Results taken from PubChem BioAssay.
For some assays here: Potency and affinity values are given separately. Calls of active or inactive are those of the source. Unless noted, the rule behind the calls is not given here.

Tests used:
[1] = antimalarial activity against Dd2 strain (AID 2302;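 active = growth inhibition above 50% at the single 2 µM test dose, taken to imply half-maximal potency below 2 µM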;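 note: 0% = DMSO untreated growth and 100% = chloroquine plus artemisinin killed control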); conditions: P. falciparum Dd2 in RBCs, LDH growth readout, 72 h; at 2 µM; hits give high values
[2] = HepG2 cytotoxicity, primary screen, cytotoxicity control for P. falciparum antimalarial project, cell-based, ATP luminescence (AID 2303;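 active = inhibition above 50%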;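 note: 0% = DMSO wells and 100% = digitonin-killed cells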); conditions: HepG2 viability, 24-48 h, at 10 µM, hits give high values
[3] = target: L-lactate dehydrogenase (Plasmodium falciparum (isolate CDC / Honduras)) (UniProt Q27743); assay: PfLDH activity inhibition – cell lysate, 3D7 strain, counter-screen for P. falciparum growth inhibition project (AID 2304);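 note: 0% = vehicle and 100% = reference inhibitor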; conditions: P. falciparum 3D7 crude extract, LDH APAD/NBT absorbance; at 2 µM; hits give high values
[4] = inhibition of 3D7 malaria parasite growth – strain 3D7 (AID 2306);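 note: 0% = DMSO wells and 100% = chloroquine plus artemisinin control wells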; conditions: P. falciparum 3D7 erythrocytic growth, LDH absorbance, 72 h; at 2 µM; hits give high values
[5] = target: Calcium-dependent protein kinase 1 (Plasmodium falciparum (isolate 3D7)) (UniProt P62344); assay: PfCDPK1 kinase inhibitors, biochemical, TCAMS library (AID 1159585; cut-off not given, nearly all actives have IC50 up to about 0.98 µM;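 note: inhibitors leave more ATP so luminescence rises with inhibition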); conditions: recombinant PfCDPK1, Kinase-Glo ATP depletion luminescence
[6] = target: Plasmodium falciparum protein kinase 6 (PK6, PF3D7_1337100) (UniProt Q8IDW1); assay: PfPK6 kinase inhibitors, biochemical, TCAMS library (AID 1159586); conditions: recombinant PfPK6, Kinase-Glo ATP depletion luminescence
[7] = target: Protein kinase 7 (PK7), Plasmodium falciparum 3D7 (PF3D7_0213400) (UniProt Q7YTF7); assay: inhibition of Plasmodium PK7 catalytic activity – biochemical, TCAMS antimalarial set, Kinase-Glo luminescence (AID 1159587); conditions: recombinant PfPK7, Kinase-Glo ATP depletion luminescence
[8] = target: Calcium-dependent protein kinase 4 (Plasmodium falciparum (isolate 3D7)) (UniProt Q8IBS5); assay: PfCDPK4 kinase inhibitors, biochemical, TCAMS library (AID 1159588; cut-off not given, nearly all actives have IC50 up to about 0.91 µM); conditions: recombinant PfCDPK4, Kinase-Glo ATP depletion luminescence
Chain of Calcium-dependent protein kinase 4 (Plasmodium falciparum (isolate 3D7)) (Q8IBS5 whole entry, looked up): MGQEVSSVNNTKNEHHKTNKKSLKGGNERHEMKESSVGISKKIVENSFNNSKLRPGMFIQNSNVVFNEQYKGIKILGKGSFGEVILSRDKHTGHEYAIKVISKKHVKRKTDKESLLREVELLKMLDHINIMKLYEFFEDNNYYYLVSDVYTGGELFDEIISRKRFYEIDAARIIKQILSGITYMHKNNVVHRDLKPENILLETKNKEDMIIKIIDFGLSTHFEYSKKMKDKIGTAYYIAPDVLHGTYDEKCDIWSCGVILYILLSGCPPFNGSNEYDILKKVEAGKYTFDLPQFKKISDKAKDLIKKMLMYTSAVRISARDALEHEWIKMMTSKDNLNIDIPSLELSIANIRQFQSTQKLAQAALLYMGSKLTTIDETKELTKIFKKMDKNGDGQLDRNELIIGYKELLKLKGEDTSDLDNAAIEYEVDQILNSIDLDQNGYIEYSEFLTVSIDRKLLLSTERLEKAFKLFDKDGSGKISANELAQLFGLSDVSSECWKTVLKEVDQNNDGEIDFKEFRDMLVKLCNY

Chain of Plasmodium falciparum protein kinase 6 (PK6, PF3D7_1337100) (Q8IDW1 1-305): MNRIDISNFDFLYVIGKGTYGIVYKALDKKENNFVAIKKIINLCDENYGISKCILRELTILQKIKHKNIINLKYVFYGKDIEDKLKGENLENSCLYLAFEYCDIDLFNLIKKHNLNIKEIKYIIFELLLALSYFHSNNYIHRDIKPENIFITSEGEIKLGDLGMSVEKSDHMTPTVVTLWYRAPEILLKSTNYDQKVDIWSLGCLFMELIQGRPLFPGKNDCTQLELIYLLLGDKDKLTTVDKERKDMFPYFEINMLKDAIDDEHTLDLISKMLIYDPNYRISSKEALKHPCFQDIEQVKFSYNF
Chain of L-lactate dehydrogenase (Plasmodium falciparum (isolate CDC / Honduras)) (Q27743 whole entry, looked up): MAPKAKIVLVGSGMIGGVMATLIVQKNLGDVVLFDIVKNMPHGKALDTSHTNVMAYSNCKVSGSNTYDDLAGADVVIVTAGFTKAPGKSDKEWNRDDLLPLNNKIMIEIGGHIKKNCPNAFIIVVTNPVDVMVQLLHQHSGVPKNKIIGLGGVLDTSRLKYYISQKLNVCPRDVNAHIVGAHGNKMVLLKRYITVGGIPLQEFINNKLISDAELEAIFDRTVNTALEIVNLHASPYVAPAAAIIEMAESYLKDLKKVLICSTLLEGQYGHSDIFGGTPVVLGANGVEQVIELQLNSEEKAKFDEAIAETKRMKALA
Chain of Calcium-dependent protein kinase 1 (Plasmodium falciparum (isolate 3D7)) (P62344 whole entry, looked up): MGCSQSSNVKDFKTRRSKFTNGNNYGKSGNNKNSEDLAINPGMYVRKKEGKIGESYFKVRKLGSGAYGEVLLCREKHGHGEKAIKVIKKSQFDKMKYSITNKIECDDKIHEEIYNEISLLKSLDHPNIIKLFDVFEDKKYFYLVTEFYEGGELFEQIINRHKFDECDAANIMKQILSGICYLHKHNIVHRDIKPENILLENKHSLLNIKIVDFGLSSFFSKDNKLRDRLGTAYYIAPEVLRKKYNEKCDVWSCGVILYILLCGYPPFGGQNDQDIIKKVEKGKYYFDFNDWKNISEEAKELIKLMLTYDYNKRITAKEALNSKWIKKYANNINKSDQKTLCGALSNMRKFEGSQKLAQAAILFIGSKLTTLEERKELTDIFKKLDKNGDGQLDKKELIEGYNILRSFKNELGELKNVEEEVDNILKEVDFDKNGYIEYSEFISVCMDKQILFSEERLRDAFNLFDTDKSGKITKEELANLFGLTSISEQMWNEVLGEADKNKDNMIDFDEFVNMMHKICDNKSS
Chain of Protein kinase 7 (PK7), Plasmodium falciparum 3D7 (PF3D7_0213400) (Q7YTF7 1-343): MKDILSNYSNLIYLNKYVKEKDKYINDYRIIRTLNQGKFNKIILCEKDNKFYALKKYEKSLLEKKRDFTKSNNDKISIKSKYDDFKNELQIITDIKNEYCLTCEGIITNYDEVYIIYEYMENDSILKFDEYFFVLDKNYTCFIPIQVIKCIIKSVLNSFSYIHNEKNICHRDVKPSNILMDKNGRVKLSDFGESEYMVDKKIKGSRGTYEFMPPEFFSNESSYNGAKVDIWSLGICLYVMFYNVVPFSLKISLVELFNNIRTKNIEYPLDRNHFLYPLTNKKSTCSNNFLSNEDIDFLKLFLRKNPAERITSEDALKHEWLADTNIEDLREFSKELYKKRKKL

Cc1cc(NN=CC=Cc2ccccc2)c2ccccc2n1
active: growth inhibition [1] 69% | growth inhibition [4] 101%
inactive: inhibition [2] 19% | inhibition [3] 1% | outcome [5] | outcome [6] | outcome [7] | outcome [8]

C=Cc1ccccc1C1(O)CCN(CCCCNC(=O)c2ccc(-c3ccc(C#N)cc3)cc2)CC1
inactive: inhibition [2] 27% | inhibition [3] 0% | outcome [5] | outcome [6] | outcome [7] | outcome [8]
active: growth inhibition [1] 64% | growth inhibition [4] 88%

COc1cc(C(=O)N2CCOC(CCN3CCc4c(c5ccccc5n4C)C3)(c3ccc(Cl)c(Cl)c3)C2)cc(OC)c1OC (stereo not given)
inactive: inhibition [2] 16% | inhibition [3] -4% | outcome [5] | outcome [6] | outcome [7] | outcome [8]
active: growth inhibition [1] 68% | growth inhibition [4] 87%

O=C(c1cccc(-c2noc(C(F)(F)F)n2)c1)N1CCN(c2ccncc2)CC1
active: growth inhibition [1] 56% | growth inhibition [4] 90%
inactive: inhibition [2] 14% | inhibition [3] 3% | outcome [5] | outcome [6] | outcome [7] | outcome [8]

O=C(c1ccc(-c2cccc(-c3nc4ccc(C(F)(F)F)cc4[nH]3)c2)cc1)N1CCCCC1CN1CCC(O)C1 (stereo not given)
active: growth inhibition [1] 98% | growth inhibition [4] 100%
inactive: inhibition [2] 29% | inhibition [3] -11% | outcome [5] | outcome [6] | outcome [7] | outcome [8]

O=C(NCc1ccc(Cl)c(Cl)c1)c1ccc(-c2nc3ccc(Cl)cc3[nH]2)cc1
inactive: growth inhibition [1] 22% | inhibition [2] 20% | inhibition [3] -6% | outcome [5] | outcome [6] | outcome [7] | outcome [8]
active: growth inhibition [4] 96%

CO/C(=C\C=C\c1cc2cc(Cl)c(Cl)cc2[nH]1)C(=O)NCCCN1CCN(c2cccc(OCC(=O)Nc3cccc(C(=O)c4ccccc4)c3)c2)CC1
inactive: inhibition [2] 48% | inhibition [3] 2% | outcome [5] | outcome [6] | outcome [7] | outcome [8]
active: growth inhibition [1] 88% | growth inhibition [4] 94%

CN(C)c1ccc(C2(c3ccccc3)N=C(N)N(CCCc3ccccc3)C2=O)cc1 (stereo not given)
inactive: inhibition [2] 4% | inhibition [3] 0% | outcome [5] | outcome [6] | outcome [7] | outcome [8]
active: growth inhibition [1] 97% | growth inhibition [4] 99%

O=S(=O)(NCCN1CCCC1)c1cccc(-c2ccc(CNC3Cc4ccccc4C3)cc2)c1
inactive: inhibition [3] -4% | outcome [5] | outcome [6] | outcome [7] | outcome [8]
active: growth inhibition [1] 74% | inhibition [2] 79% | growth inhibition [4] 99%

CC(C)CN(c1nc(C(=O)NNC(=O)[C@H](CC2CC2)NC(=O)c2cc3cc(OCCN4CCCCC4)ccc3o2)cs1)C1CC1
inactive: inhibition [2] 2% | inhibition [3] -4% | outcome [5] | outcome [6] | outcome [7] | outcome [8]
active: growth inhibition [1] 98% | growth inhibition [4] 97%

NCc1ccc(-c2cccc(CNC3CCN(Cc4ccccc4)CC3)c2)cc1
inactive: inhibition [2] 24% | inhibition [3] -7% | outcome [5] | outcome [6] | outcome [7] | outcome [8]
active: growth inhibition [1] 50% | growth inhibition [4] 100%

COc1ccc(-n2ccnc2)cc1CNC1CCN(CC2Cn3c(=O)ccc4ccc(F)c2c43)CC1 (stereo not given)
inactive: growth inhibition [1] 18% | inhibition [2] 25% | inhibition [3] -1% | outcome [5] | outcome [6] | outcome [7] | outcome [8]
active: growth inhibition [4] 99%

Cc1nc(-c2cccc(NCc3ccccc3)c2)[nH]c1C
active: growth inhibition [4] 101%
inactive: growth inhibition [1] 48% | inhibition [2] 16% | inhibition [3] 1% | outcome [5] | outcome [6] | outcome [7] | outcome [8]

O=c1ccccn1CCCC1CCCCN1 (stereo not given)
inactive: growth inhibition [1] -1% | inhibition [2] -1% | inhibition [3] 0% | outcome [5] | outcome [6] | outcome [7] | outcome [8]
active: growth inhibition [4] 96%

Cc1ccc2nc(C)n(C3CCN(C(=O)Cc4ccccc4C)CC3)c2c1
active: growth inhibition [1] 100% | growth inhibition [4] 100%
inactive: inhibition [2] 2% | inhibition [3] 1% | outcome [5] | outcome [6] | outcome [7] | outcome [8]

CC[C@H](C)CNC(=O)c1cncc(-c2ccc(CNC3Cc4ccccc4C3)cc2)c1
active: growth inhibition [1] 95% | growth inhibition [4] 101%
inactive: inhibition [2] 14% | inhibition [3] 3% | outcome [5] | outcome [6] | outcome [7] | outcome [8]

O=C(c1ccc(F)c2ccccc12)N1CCc2cc3nccc(N4CCN5CCC[C@H]5C4)c3cc21
active: growth inhibition [1] 54% | growth inhibition [4] 90%
inactive: inhibition [2] -8% | inhibition [3] -5% | outcome [5] | outcome [6] | outcome [7] | outcome [8]

Cc1[nH]c(C)c(-c2ccc(C(=O)c3ccc(Cl)cc3)cc2)c(=O)c1Br
inactive: inhibition [2] 10% | inhibition [3] 4% | outcome [5] | outcome [6] | outcome [7] | outcome [8]
active: growth inhibition [1] 95% | growth inhibition [4] 97%

O=C(/C=C/c1ccc(Cl)cc1)NCCCCCN1CCC(C(=O)Nc2cccc(Cl)c2)CC1
inactive: growth inhibition [1] -6% | inhibition [2] 22% | inhibition [3] -8% | outcome [5] | outcome [6] | outcome [7] | outcome [8]
active: growth inhibition [4] 97%

CS(=O)(=O)c1ccc(CCNCc2ccc(-c3ccc(CN(C(=O)C4CCCC4)C4CCN(Cc5ccccc5)CC4)cc3)nc2)cc1
inactive: growth inhibition [1] 20% | inhibition [2] 24% | inhibition [3] -6% | outcome [5] | outcome [6] | outcome [7] | outcome [8]
active: growth inhibition [4] 91%

O=C(C1CC1)N1c2ccccc2CCc2ccccc21
active: growth inhibition [1] 57% | growth inhibition [4] 98%
inactive: inhibition [2] 40% | inhibition [3] 1% | outcome [5] | outcome [6] | outcome [7] | outcome [8]

CCCc1cc(OCCCOc2ccccc2)ccc1OCCCON1C(N)=NC(N)=NC1(C)C
inactive: inhibition [3] 6% | outcome [5] | outcome [6] | outcome [7] | outcome [8]
active: growth inhibition [1] 96% | inhibition [2] 68% | growth inhibition [4] 94%

COc1ccc(CCN(C)CCCCc2ccc(NC(=O)c3cccc4c(=O)c5cc(F)ccc5sc34)cc2)cc1OC
inactive: growth inhibition [1] 49% | inhibition [3] 0% | outcome [5] | outcome [6] | outcome [7] | outcome [8]
active: inhibition [2] 98% | growth inhibition [4] 96%

CCn1cnc2c(Nc3cccc([N+](=O)[O-])c3)nc(N3CCC(N4CCCCC4)CC3)nc21
active: growth inhibition [4] 98%
inactive: growth inhibition [1] 35% | inhibition [2] 31% | inhibition [3] 3% | outcome [5] | outcome [6] | outcome [7] | outcome [8]

CCCCCCCNc1cc(C)nc2ccc(OC)cc12
inactive: inhibition [2] 30% | inhibition [3] -2% | outcome [5] | outcome [6] | outcome [7] | outcome [8]
active: growth inhibition [1] 100% | growth inhibition [4] 101%

CC(C)(C)c1ccc(CNC(=O)c2cc(CNC3CCNCC3)ccc2O)cc1
inactive: growth inhibition [1] 8% | inhibition [2] 6% | inhibition [3] 2% | outcome [5] | outcome [6] | outcome [7] | outcome [8]
active: growth inhibition [4] 96%

O=C(Nc1ccc(NC2=NCCN2)cc1)c1ccc(C(=O)Nc2ccc(NC3=NCCN3)cc2)cc1
active: growth inhibition [1] 86% | growth inhibition [4] 91%
inactive: inhibition [2] 15% | inhibition [3] -8% | outcome [5] | outcome [6] | outcome [7] | outcome [8]

C=CCn1cc(C2CCN(CCCCNC(=O)c3sc(-c4ccc(C(F)(F)F)cc4)nc3CO)CC2)c2cc(OC)ccc21
inactive: growth inhibition [1] 4% | inhibition [2] 40% | inhibition [3] 4% | outcome [5] | outcome [6] | outcome [7] | outcome [8]
active: growth inhibition [4] 91%

O=C(Nc1ccc(C(=O)Oc2cccc3ccccc23)cc1)N[C@@H](Cc1ccc(O)cc1)C(=O)NC1CCN(Cc2ccc(O)cc2)C1 (stereo not given in full)
active: growth inhibition [4] 87%
inactive: growth inhibition [1] -5% | inhibition [2] -1% | inhibition [3] 1% | outcome [5] | outcome [6] | outcome [7] | outcome [8]

COc1ccc(-c2ccc(NC(=O)c3ccc(C#N)cc3)cc2)cc1CN1CCN(C)CC1
active: growth inhibition [4] 93%
inactive: growth inhibition [1] 49% | inhibition [2] 21% | inhibition [3] 1% | outcome [5] | outcome [6] | outcome [7] | outcome [8]

Cc1cccc2[nH]c(-c3ccc(-c4cccc(CNCCCN5CCCC5=O)c4)s3)nc12
inactive: growth inhibition [1] 26% | inhibition [2] 14% | inhibition [3] -9% | outcome [5] | outcome [6] | outcome [7] | outcome [8]
active: growth inhibition [4] 101%

CC(C)c1ccc(C2CCN(CCCCNC(=O)c3ccc(NC(=O)c4ccc(C(F)(F)F)cc4)cc3)CC2)c(O)c1
active: growth inhibition [1] 100% | growth inhibition [4] 99%
inactive: inhibition [2] 47% | inhibition [3] 7% | outcome [5] | outcome [6] | outcome [7] | outcome [8]

Nc1cc(-c2cc3c(OCc4ccccc4)cccc3[nH]2)ccn1
inactive: growth inhibition [1] 15% | inhibition [2] 23% | inhibition [3] 4% | outcome [5] | outcome [6] | outcome [7] | outcome [8]
active: growth inhibition [4] 85%

Cc1cc(-c2cccc(CNCCc3ccc(Cl)cc3)c2)cnc1N
active: growth inhibition [4] 90%
inactive: growth inhibition [1] 3% | inhibition [2] 19% | inhibition [3] 0% | outcome [5] | outcome [6] | outcome [7] | outcome [8]

Nc1nc(N)c2c(ccc3ccccc32)n1
active: inhibition [2] 60% | growth inhibition [4] 98%
inactive: growth inhibition [1] 20% | inhibition [3] -1% | outcome [5] | outcome [6] | outcome [7] | outcome [8]

Cc1cccc2[nH]c(-c3cccc(-c4ccc(NC(=O)CCc5cnc[nH]5)cc4)c3)nc12
inactive: inhibition [2] 3% | inhibition [3] 6% | outcome [5] | outcome [6] | outcome [7] | outcome [8]
active: growth inhibition [1] 92% | growth inhibition [4] 102%

CS(=O)(=O)c1ccccc1CNC(=O)c1ccc(-c2cccc(-c3nc4ccc(C(F)(F)F)cc4[nH]3)c2)cc1
active: growth inhibition [4] 91%
inactive: growth inhibition [1] 4% | inhibition [2] 36% | inhibition [3] 4% | outcome [5] | outcome [6] | outcome [7] | outcome [8]

CN(C)CCCn1c(N)c(-c2nc3ccccc3[nH]2)c2nc(C#N)c(C#N)nc21
active: growth inhibition [1] 101% | inhibition [2] 100% | growth inhibition [4] 102%
inactive: inhibition [3] -1% | outcome [5] | outcome [6] | outcome [7] | outcome [8]

O=C(Nc1ccccc1)Nc1ccc(-c2cccc(-c3nc4ccc(C(F)(F)F)cc4[nH]3)c2)cc1
active: growth inhibition [1] 73% | inhibition [2] 59% | growth inhibition [4] 101%
inactive: inhibition [3] 4% | outcome [5] | outcome [6] | outcome [7] | outcome [8]

Cn1cncc1C(=O)NC1CCN(c2ccnc(Nc3ccc(F)cc3)n2)C1 (stereo not given)
inactive: inhibition [2] 2% | inhibition [3] -7% | outcome [5] | outcome [6] | outcome [7] | outcome [8]
active: growth inhibition [1] 83% | growth inhibition [4] 97%
